Compound activity: PubChem, several laboratories
The list is not random: actives were taken first. Their share in the collection is about 21%.
CYP2C9 inhib: blocks human cytochrome P450 2C9; 96,000 compounds, 20% hits; CYP2C9 Supersomes, luciferin-H conversion, luminescence; P11712; inhibition, % at 5 µM;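 active = blocking of liver enzyme CYP2C9 beyond about 50% at 5 µM, limit read from the data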
Target sequence (P11712 whole entry, looked up): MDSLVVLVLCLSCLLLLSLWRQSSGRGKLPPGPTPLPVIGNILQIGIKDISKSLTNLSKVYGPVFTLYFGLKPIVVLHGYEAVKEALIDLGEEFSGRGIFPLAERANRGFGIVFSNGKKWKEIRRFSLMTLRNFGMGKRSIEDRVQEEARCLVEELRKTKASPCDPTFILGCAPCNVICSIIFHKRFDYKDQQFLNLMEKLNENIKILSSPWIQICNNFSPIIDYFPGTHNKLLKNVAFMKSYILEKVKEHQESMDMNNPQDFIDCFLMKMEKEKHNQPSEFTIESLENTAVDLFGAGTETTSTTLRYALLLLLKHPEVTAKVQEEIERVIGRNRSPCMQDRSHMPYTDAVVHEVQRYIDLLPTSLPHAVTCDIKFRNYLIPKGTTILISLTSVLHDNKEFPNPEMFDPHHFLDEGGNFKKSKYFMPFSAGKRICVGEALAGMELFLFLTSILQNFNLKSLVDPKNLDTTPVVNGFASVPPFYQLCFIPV
MRP-1 activ: activators of MRP-1 | viability increase, % at 10 µM | 140,000 compounds, 0.61% hits | H69AR cells + doxorubicin, viability rescue, CellTiter-Glo | AID 799;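 active = viability gain under doxorubicin at or above a set limit, the compound median plus 3 SD, cut at about 4.7% in these data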;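 also: MRP-1 overexpressing cells given doxorubicin 25 µM after compound pretreatment; 18-22 h compound pretreatment then 72 h with doxorubicin before readout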
MRP resist rev: MRP-mediated drug resistance reversal | differential viability (reversal), % at 10 µM | 85,000 compounds, 0.04% hits | AID 602 | H69AR cells + 2 uM doxorubicin, CellTiter-Glo, 72 h;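 active = viability drop by adding the cancer drug above about 55%, with treated viability meeting a 40% cutoff, limit read from the data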;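 also: larger differential means the compound sensitizes cells more to doxorubicin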
CYP2C19 act: activators of human cytochrome P450 2C19; AID 1025; 96,000 tested, under 10 active; activation factor at 5 µM; recombinant CYP2C19, luciferin-H EGE luminescence; hits give high values; 0 = fully inhibited enzyme, 1 = untreated enzyme;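 active = activation factor of at least 2 at 5 µM in the primary screen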
CYP2C9 act: activators of human CYP2C9 | P11712 | recombinant CYP2C9, luciferin-H conversion, luminescence; hits give high values; factor 1 = untreated enzyme, 0 = blocked | activation factor at 5 µM | 96,000 compounds, 1.4% hits | AID 1024;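 active = activation factor of 2 or more for CYP2C9 at a 5 µM dose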
CYP2C19 inhib: human CYP2C19 inhibition. P33261. CYP2C19 Supersomes, luciferin-H EGE luminescence, 30 min. inhibition, % at 5 µM. 96,000 compounds, 21% hits;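 active = CYP2C19 inhibition above a set limit at 5 µM in the primary screen, cut at about 50% in these data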
Numbers stand for hits; n = inactive; x = no result given.

SMILES	CYP2C9 inhib	MRP-1 activ	MRP resist rev	CYP2C19 act	CYP2C9 act	CYP2C19 inhib
COc1ccc(C)cc1NS(=O)(=O)c1cccc2nonc12	n	n	n	n	n	91.6
Cc1cccc(/C=C2\CCC(=C3SCCCS3)C2=O)c1	n	n	x	n	n	n
O=C(CSc1nc2c(sc3ccccc32)c(=O)n1CCc1ccccc1)NCc1ccco1	52.1	n	n	n	n	n
Fc1ccccc1NC(=S)NNc1ncc(C(F)(F)F)cc1Cl	87	n	x	n	n	55
CCOC(=O)c1ccc(CC2S/C(=C(\C#N)C(C)=O)NC2=O)cc1 (stereo unspecified)	62.0	n	n	n	n	n
O=C(O)CSCCC(=O)Nc1ccc(F)cc1	n	n	n	n	n	n
CCc1cc2cc(C(=O)N3CCN(c4ccccc4)CC3)sc2s1	62.7	n	n	n	n	n
CCCCC(=O)Nc1nc(C)c(-c2csc(Nc3cc(OC)ccc3OC)n2)s1	79	n	x	n	n	n
O=C(NCc1ccc(F)cc1)C1(c2cccs2)CCOCC1	x	n	x	x	x	x
O=C(CN1CCN(c2ccccn2)CC1)Nc1ccc(Oc2ccccc2)cc1	53.0	n	n	n	n	n
CNC(=O)CN(C#N)c1nc(N(C)C)nc(N(C)C)n1	x	x	n	x	x	x
Cc1ccc(NCc2ccccc2F)cc1	x	n	x	x	x	x
CCN(CC)S(=O)(=O)c1cc(C(=O)Nc2ccc(Cl)cn2)ccc1C	80	n	n	n	n	81
COCCCn1c(SCc2nnc(-c3ccc(OC)c(OC)c3)o2)nc2ccccc2c1=O	x	n	n	x	x	x
N#Cc1cc(N2CCCCC2)c([N+](=O)[O-])cc1C#N	x	n	x	x	x	x
CC(C)OCCCn1c(=NC(=O)c2ccncc2)c(C#N)cc2c(=O)n3ccccc3nc21	74	n	n	n	n	80
CCC(C)(C)n1nnnc1C(c1ccncc1)N1CCC(Cc2ccccc2)CC1 (stereo unspecified)	90.7	n	n	n	n	89.8
Cc1ccc(S(=O)(=O)/N=C(\CN2CCCCC2)N2CCOCC2)cc1	52.9	n	n	n	n	63.6
N#C/C(C(=O)NCc1ccco1)=C1/SC(Cc2ccc(Cl)cc2)C(=O)N1c1ccccc1 (stereo unspecified)	x	n	n	x	x	x
COc1cccc(C(O)c2nc3ccccc3n2C(C)C)c1 (stereo unspecified)	n	n	n	n	n	91
NS(=O)(=O)c1ccc(Nc2ncccc2[N+](=O)[O-])cc1	n	n	x	n	n	n
O=C(CSc1nc(-c2ccccc2)nc2ccccc12)Nc1nccs1	n	n	x	n	n	n
CC(C)(CNC(=S)NCCc1ccccc1)CNC(=S)NCCc1ccccc1	x	n	x	x	x	x
CCOc1ccc(S(=O)(=O)Nc2ccccc2C(=O)NCC2CCCO2)cc1 (stereo unspecified)	n	n	n	n	n	71
COc1ccccc1N(CN1C(=O)c2ccccc2C1=O)C(=O)c1cccc(C)c1	x	n	x	x	x	x
SMILES	CYP2C9 inhib	MRP-1 activ	MRP resist rev	CYP2C19 act	CYP2C9 act	CYP2C19 inhib
COc1ccc(CCNC(=O)c2ccc(Cl)c(S(=O)(=O)N(C)c3ccccc3)c2)cc1	x	n	x	x	x	x
O=C(Nc1cc(C(F)(F)F)ccc1-n1cncn1)c1ccc(-c2ccccc2)cc1	94	n	n	n	n	58
COc1ccc(NS(=O)(=O)c2ccc(NC(=O)c3ccc(N(C)S(C)(=O)=O)cc3)cc2)c(OC)c1	x	n	x	x	x	x
CCOP(=O)(c1ccc(N(C)C)cc1)C(O)c1ccc(Cl)cc1 (stereo unspecified)	n	n	n	n	n	80
COc1ccc(OC)c(NC(=O)COC(=O)/C=C/c2ccc(Cl)cc2)c1	x	n	x	x	x	x
CC(C)N(C(=O)C(=O)c1cccn1-c1ccccc1C#N)C(C)C	n	n	n	n	n	54
CC(=O)Nc1ccc(C(=O)CS(=O)(=O)c2ccc(C)cc2)cc1	59	n	n	n	n	n
CCn1c(-c2ccco2)n[nH]c1=S	n	n	n	n	n	n
CCCn1c(C(O)c2ccc3c(c2)OCO3)nc2ccccc21 (stereo unspecified)	60	n	n	n	n	98
CC(SCc1ccccc1)C(=O)N/N=C/c1ccc(OCC(=O)NCc2ccco2)cc1 (stereo unspecified)	x	n	x	x	x	x
COc1ccc(NC(=O)CSc2nnc(Cc3cccn3C)n2-c2ccc(C)cc2)cc1OC	n	n	n	n	n	n
Cc1ccc(-c2cc(C(=O)Nc3cc(C)on3)c3ccccc3n2)c(C)c1	77	n	n	n	n	n
CC(=O)c1cc(CC=C(C)C)c(O)c(CC=C(C)C)c1O	70.9	n	x	n	n	83.8
C=CCNC(=O)c1onc(CSc2ccccc2)c1C(=O)O	n	n	x	n	n	n
CCc1ccc(CC2S/C(=C(\C#N)C(C)=O)NC2=O)cc1 (stereo unspecified)	78.4	n	n	n	n	n
CNS(=O)(=O)c1cccc(C(=O)OCC(=O)N2CCc3ccccc3C2)c1	n	n	n	n	n	n
O=C1CCSc2ccc(Cl)cc2N1Cc1ccc(Cl)cc1	n	n	x	n	n	n
CC(=O)N1CCc2cc(Br)cc(S(=O)(=O)N3CCN(C(=O)c4ccco4)CC3)c21	59.0	n	x	n	n	n
Cc1nc(Cc2nnc(SCc3nc(N)nc(Nc4ccccc4C)n3)o2)cs1	51	n	n	n	n	n
COc1ccc(C)cc1-n1nnnc1SCC1CCCO1 (stereo unspecified)	55.3	n	n	n	n	98.3
COc1ccccc1OCCNS(=O)(=O)c1ccc2oc3ccccc3c2c1	x	n	x	x	x	x
COc1ccc(F)cc1S(=O)(=O)NC(Cc1ccccc1)C(N)=O (stereo unspecified)	n	n	n	n	n	n
OCCN1CCN(CCCc2c3c(cc4c2CCC4)CCC3)CC1	x	n	x	x	x	x
Cc1ccc(S(=O)(=O)Nc2cc(C(C)C)c(O)cc2C)cc1	n	n	n	n	n	83.8
O=C(CSc1ncnc2c1oc1ccccc12)Nc1ccc2c(c1)OCCO2	x	n	n	x	x	x
SMILES	CYP2C9 inhib	MRP-1 activ	MRP resist rev	CYP2C19 act	CYP2C9 act	CYP2C19 inhib
O=C(CN1CCC(O)(c2ccc3c(c2)OCO3)CC1)OC1CCCCC1	n	n	n	n	n	54
Cc1ccc(S(=O)(=O)N(C)c2ccc(OCC(=O)Nc3nc(-c4ccccc4)cs3)cc2)cc1	x	n	x	x	x	x
c1ccc(-c2csc3ncnc(NCCN4CCOCC4)c23)cc1	n	n	n	n	n	n
Cc1ccccc1NS(=O)(=O)c1ccc(C2CNC(=O)C2)cc1 (stereo unspecified)	n	n	n	n	n	55.8
O=C(Nc1ccc2c(c1)OCCO2)C1CCCN(S(=O)(=O)c2cccnc2)C1 (stereo unspecified)	n	n	n	n	n	n
CC(C)(C)c1csc(NC(=O)Cn2cnc3ccccc3c2=O)n1	n	n	n	n	n	n
c1ccc(COc2ccc(Nc3ncnc4nc[nH]c34)cc2)cc1	n	n	n	n	n	n
